Reference: PubChem BioAssay

Experiment: growth effects on S. cerevisiae YJM789 – YJM789 clinical isolate, OD600, 24 h, basal, primary screen (AID 1089);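 further: growth of clinical yeast isolate S. cerevisiae YJM 789 seeded 1000 cells per well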
Details: higher = more signal, called active from +8 up or from −8 down
Further: test concentration not given here.

z-score, inactive:
O=C(NCC(F)(F)F)[C@@H]1c2ccccc2C(=O)N(Cc2ccccc2Cl)[C@H]1c1ccc(CO)cc1 -0.896
C=C[C@H](OC)[C@@H](OC(=O)Nc1ccc(SC)cc1)c1ccc(OC)c(O)c1 -0.55
C=CC[C@]1(C(=O)OC)N=C(c2ccc(OCCCO)cc2)O[C@H]1c1ccccc1CN=[N+]=[N-] -0.664
COC(=O)Cn1c(C(=O)N2CCCC2)cc2c1C[C@H]1CN(C(=O)c3ccccc3)[C@@](Cc3ccccc3)(C(=O)OC)[C@@H]21 0.316
Cc1ccc(S[C@]2(C(=O)NCCCN(C)C)CC(=O)N(Cc3ccccc3)[C@@H]2c2ccc(CO)cc2I)cc1 -1.87
C#CCCCON=C1C[C@@H](O)[C@@H](O)[C@@H]2[C@@H]3C(=O)N(Cc4ccc5c(c4)OCO5)C(=O)[C@@H]3CC[C@@H]12 0.755

Experiment: S. pombe growth modifiers, basal conditions – strain 972, OD600, 24 h, no modulator, primary screen (AID 1090);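 further: basal condition with compound alone and no growth modifier present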
Details: S. pombe 972 growth, higher = more signal, called active from +8 up or from −8 down

z-score, inactive:
C[C@@H]1CC[C@H]2C(=O)N3[C@@H](CC[C@@H](C)[C@@H]3c3cccc(N4CCOCC4)c3)C(=O)N2[C@H]1c1cccc(N2CCOCC2)c1 0.132
O=C1c2ccccc2[C@](Cc2ccccc2I)(C(=O)O)[C@H](c2ccc(CO)cc2)N1C1CCCCC1 -2.37
COCCCNC(=O)[C@@]1(c2ccc([N+](=O)[O-])cc2)CC(=O)N(C2CCCCC2)[C@@H]1c1ccc(CO)cc1 -0.591
C=C(C(=O)CC[C@H](OC(=O)c1ccccc1-c1ccccc1C(=O)O)c1ccc(CO)o1)C(C)C -0.197
CSCC[C@@H]1NC(=O)CC=C[C@@H](C)COC(=O)[C@H](CCSC)NC(=O)CC=C[C@@H](C)COC1=O -1.12
CC1=C([C@H](O)CCc2ccccc2)[C@H](CO)[C@@H]2C(=O)N(Cc3ccccc3)C(=O)[C@@H]2C1 -1.41
CO[C@H]1COC(=O)[C@@H](C)NC(=O)CC=C[C@@H](C)[C@H](OC)COC(=O)CC=C[C@@H]1C -2.03
CC(C)NC(=O)[C@@]1(Cc2ccccc2I)c2ccccc2C(=O)N(C2CCCCC2)[C@H]1c1ccc(CO)cc1 -2.09
O=C1O[C@@H](c2ccccc2)[C@@H](c2ccccc2)N2[C@@H](c3ccccc3OCCO)[C@]3(C(=O)Nc4ccc(C#CC5=CCCCC5)cc43)[C@@H](C(=O)O)[C@H]12 -0.608
O=C1O[C@@H](c2ccccc2)[C@@H](c2ccccc2)N2[C@@H](c3ccc(OCCO)cc3)[C@]3(C(=O)Nc4ccc(C#CCCO)cc43)[C@@H](C(=O)N3CCN(c4ncccn4)CC3)[C@H]12 1.04
CC(=O)NCCCC[C@@H]1NC(=O)[C@@H]2C[C@H](C(=O)NCCCCCCN(C)C)[C@H](c3ccc(O)cc3)N2C1=O -0.542
O=C(NCc1ccccc1)[C@@]1(CCS(=O)(=O)c2ccccc2)COC(c2ccc(OCCCO)cc2)=N1 -0.111
O=C1O[C@@H](c2ccccc2)[C@@H](c2ccccc2)N2[C@@H](c3ccc(O)cc3)[C@]3(C(=O)Nc4ccccc43)[C@@H](C(=O)N3CCN(c4ncccn4)CC3)[C@H]12 -1.95
COc1ccc(C(O)C2C=CC3C(=O)N(C)C(=O)C3N2N2CCCCC2)cc1OCc1ccccc1 (configuration not stated) -0.0814
COc1cc([C@@H]2N[C@H](C(=O)O)Cc3c2[nH]c2ccccc32)cc(OC)c1OC -0.581
COCCOC(=O)N1C(=O)[C@@]2(c3cc(C#CC4=CCCCC4)ccc31)[C@H](C(=O)NC[C@H](O)c1ccccc1)[C@H]1C(=O)O[C@H](c3ccccc3)[C@H](c3ccccc3)N1[C@@H]2c1ccccc1OCCO 1.79
COc1ccc(CCNC(=O)[C@@]2(c3ccc([N+](=O)[O-])cc3)CC(=O)N(C(C)C)[C@@H]2c2ccc(CO)cc2)cc1 -1.2
CC(=O)NCCCC[C@@H]1NC(=O)[C@H]2C[C@@H](C(=O)NCCCCCCN(C)C)[C@@H](c3ccc(O)cc3)N2C1=O -0.566
NC(=O)NCC#Cc1ccc2c(c1)[C@]1(C(=O)N2)[C@H](c2ccccc2OCCO)N2[C@H](c3ccccc3)[C@H](c3ccccc3)OC(=O)[C@H]2[C@@H]1C(=O)N1CCN(c2ncccn2)CC1 0.0422
CO[C@H]1COC(=O)CC=C[C@H](C)[C@@H](OC)COC(=O)CC=C[C@@H]1C -1.5
CN(C)C(=O)[C@@]1(Cc2ccccc2N=[N+]=[N-])N=C(c2ccc(OCCCO)cc2)O[C@H]1c1ccccc1CN=[N+]=[N-] -1.62
O=C(CS)NCCCCCNC(=O)[C@H]1C[C@H]2C(=O)N3CCC[C@H]3C(=O)N2[C@H]1c1ccc(O)cc1 -1.25
Cc1ccccc1C(O)C1C=CC2C(=O)N(c3ccccc3)C(=O)C2N1Nc1ccc(C#N)cc1 (configuration not stated) 1.85
COC(=O)[C@@]1(Cc2ccccc2N=[N+]=[N-])N=C(c2ccc(OCCCO)cc2)O[C@H]1c1ccccc1CN=[N+]=[N-] -1.3
CCCCCCc1nc(C2CC2)c(C)c2c1[Si](C(C)C)(C(C)C)OC2 -3.58
C[N+](C)(C)CCCC[C@@H]1NC(=O)[C@H]2C[C@@H](C(=O)NCc3ccc(F)cc3)[C@@H](c3cccc(OCCO)c3)N2C1=O -1.62
CCCNC(=O)[C@@H]1c2ccccc2C(=O)N(Cc2cc(F)cc(C(F)(F)F)c2)[C@H]1c1ccc(CO)cc1 -2.49
C#CCCCON=C1C[C@@H](O)[C@@H](O)[C@@H]2[C@@H]3C(=O)N(Cc4ccc5c(c4)OCO5)C(=O)[C@@H]3CC[C@H]12 0.518
Cc1ccc([C@@H]2CC=C(C(=O)O)[C@H](c3ccccc3)N2S(=O)(=O)c2ccc(C)cc2)cc1 -0.249
C=CCNC(=O)[C@H]1[C@@H]2C(=O)O[C@@H](c3ccccc3)[C@@H](c3ccccc3)N2[C@@H](c2ccc(O)cc2)[C@]12C(=O)Nc1ccc(C#CCNC(N)=O)cc12 -0.37
O=C(NCC(F)(F)F)[C@@H]1c2ccccc2C(=O)N(Cc2ccccc2Cl)[C@H]1c1ccc(CO)cc1 -0.243
C=C[C@H](OC)[C@@H](OC(=O)Nc1ccc(SC)cc1)c1ccc(OC)c(O)c1 -0.965
C=CC[C@]1(C(=O)OC)N=C(c2ccc(OCCCO)cc2)O[C@H]1c1ccccc1CN=[N+]=[N-] -2.28
COC(=O)Cn1c(C(=O)N2CCCC2)cc2c1C[C@H]1CN(C(=O)c3ccccc3)[C@@](Cc3ccccc3)(C(=O)OC)[C@@H]21 1.23
Cc1ccc(S[C@]2(C(=O)NCCCN(C)C)CC(=O)N(Cc3ccccc3)[C@@H]2c2ccc(CO)cc2I)cc1 -4.8
C#CCCCON=C1C[C@@H](O)[C@@H](O)[C@@H]2[C@@H]3C(=O)N(Cc4ccc5c(c4)OCO5)C(=O)[C@@H]3CC[C@@H]12 0.783
